In PubChem BioAssay AID463173 (ICCB-Longwood Screening Facility, Harvard Medical School, 2010):
The whole screen tested about 52,000 compounds, of which about 1,700 (3.3%) were called active. The list comes from a sample in which actives are over-represented; it also holds similar structures and randomly drawn compounds. A number with no mark means an inactive call. Rule as the data show it: active = survival mostly below about 52% (no sharp cut-off); inactive = mostly above about 56%.

System: Wild type
Assay: growth inhibition of S. aureus wild type versus tarO mutant, primary screen, teichoic acid synthesis inhibitors, RN4220, OD600 (AID 463173)
Details: S. aureus RN4220 wild type/DeltatarO growth, OD600, 18 h, hits give low values, screened at 18.75 µg/mL (by protocol)

SMILES	survival
N#CCOc1nc(OCC#N)nc(OCC#N)n1	-1% (active)
COc1cc(OC)c(C2Nc3c(C)cccc3-c3cc(C)nn32)cc1OC (stereo not drawn)	142%
Cc1cccc(-c2nc(CCNC(=O)c3ccco3)cs2)c1	-6% (active)
CCOC(=O)CC(NC(=O)CCc1c(C)nc2c(c1C)c(=O)n(C)c(=O)n2C)c1ccc(OCC)c(OC)c1 (stereo not drawn)	82%
CCOC(=O)c1ccc(NC(=O)c2cc3sccc3n2Cc2ccc(Cl)cc2)cc1	87%
Cc1ccc(-c2nc(S(=O)(=O)c3ccc(Cl)cc3)c(N3CCCCC3)o2)cc1	5% (active)
CCOc1ccc(Cn2c(=O)oc3ccccc32)cc1	114%
O=C(CN1C(=O)C2(SCC(=O)N2c2ccc(F)c(F)c2)c2ccccc21)Nc1cccc(Cl)c1 (stereo not drawn)	68%
COc1cccc(-c2nc(CS(=O)(=O)CC(=O)NCCc3ccc(OC)cc3OC)c(C)o2)c1	83%
O=C(c1ccc2c(c1)N(Cc1ccc(Cl)cc1)C(=O)c1ccccc1S2=O)N1CCOCC1 (stereo not drawn)	83%
CCc1ccc(NC(=O)CC2C(=O)N(c3cccc(C)c3)C(=O)N2CCC(C)C)cc1 (stereo not drawn)	72%
CN(C(=O)CSc1nc(C2CCCC2)nc2c1c(=O)n(C)c(=O)n2C)c1ccccc1	128%
Nc1cc(=O)nc(SCC(=O)Nc2ccccc2)n1CCc1ccccc1	69%
CCc1c(C)nc(SCc2nc(-c3ccccc3)no2)[nH]c1=O	118%
FC(F)(F)c1cccc(-c2nnn3c2nc(NC2CCCCC2)c2ccccc23)c1	28%
COc1ccc(-c2cc(C(F)(F)F)nc(SCC(=O)NCc3ccc(Cl)cc3)n2)cc1	83%
CCc1cccc(NCc2ccccc2-c2nnc(-c3ccccc3Cl)o2)c1	81%
Cc1cccc(N2CCN(S(=O)(=O)c3ccc(F)c(C(=O)Nc4cccc(Cl)c4C)c3)CC2C)c1 (stereo not drawn)	100%
CCOC(=O)c1c(-c2ccccc2)csc1NC(=O)c1nc(SCC)ncc1Cl	97%
COc1ccc(C(=O)N2c3ccc(C)cc3C(C)(c3ccccc3)CC2(C)C)cc1 (stereo not drawn)	45%
Cc1c(Cl)cccc1NC(=O)Nc1ccc2snnc2c1	24% (active)
COc1ccccc1NC(=O)C1=C(C)Nc2nc(SCc3ccccc3)nn2C1c1ccncc1 (stereo not drawn)	83%

SMILES	survival
CCOC(=O)Cn1c(=N)n(Cc2ccc(C(C)(C)C)cc2)c2ccccc21	95%
Cc1ccccc1NC(=O)c1cc2c(-c3ccccc3)nn(-c3ccccc3)c2s1	86%
Cc1ccc(C)c(N(C)C(=O)c2cc3c(s2)-c2ccccc2OC3)c1	-2% (active)
Cc1ccccc1Cn1c(CN2CCC(C(=O)NCCc3ccccc3)CC2)cc2ccccc21	110%
Cc1cc(C)cc(Nc2nc3ccccc3nc2-n2nc(C)cc2C)c1	8% (active)
CCC(CO)Nc1ncnc2c1cnn2-c1ccc(C)cc1 (stereo not drawn)	-6% (active)
CC1CCc2nc3ncn(Cc4cccc(F)c4)c(=O)c3cc2C1 (stereo not drawn)	66%
COC(=O)c1sc(-c2ccccc2)cc1NC(=O)c1cccc(F)c1	87%
CCOC(=O)c1c(S(=O)(=O)N2CCCC(C(=O)Nc3ncccc3C)C2)c(C)n(C)c1C (stereo not drawn)	71%
Cc1cccc(C)c1NCc1nnc(SCC(N)=O)n1-c1ccccc1	110%
Cc1nn2c(=O)cc(COC(=O)c3ccccc3NC(=O)C(C)C)nc2s1	74%
CCc1ccc(NC(=O)CN2CCSc3ccc(S(=O)(=O)N4CCCC4)cc32)cc1	-6% (active)
Nc1n[nH]c(CCc2ccccc2)n1	121%
CCOc1ccc(C(C)N)cc1 (stereo not drawn)	102%
COCCCNC(=O)C1CCN(c2nnc(-n3cccc3CNc3ccc(C)cc3)s2)CC1	72%
O=C(Cn1c(=O)sc2ccccc21)Nc1ccc(O)cc1	103%
COc1ccccc1CNC(=O)COCc1cc(-c2ccc3c(c2)OCO3)on1	19%
COc1ccc(-n2nc(C(=O)N3CCN(c4ccccc4OC)CC3)c3c4ccccc4n(C)c3c2=O)cc1	80%
COc1ccccc1OCC(=O)N1CCC(c2nc3ccccc3o2)CC1	-12% (active)
Cc1ccc(CNC(=O)C2(c3cccs3)CCOCC2)cc1	69%
O=C(NCCc1ccccc1)c1ccc2c(c1)N(Cc1ccc(F)cc1Cl)C(=O)CS2	67%
CCc1nn(CC(=O)NC2CC2)c(=O)c2cc3ccccc3n12	121%

SMILES	survival
Cc1ccc(C)c(NC(=O)Cn2c(=O)n(CCCS(=O)(=O)C3CCCCC3)c(=O)c3ccccc32)c1	119%
Cn1c(=O)c2cc(C(=O)NC3CCCCCC3)sc2c2ccccc21	89%
CCCCCn1c(NCc2ccc(OC)cc2)nc2ccccc21	-2% (active)
O=C(OCc1cc(=O)n2nc(C3CCCCC3)sc2n1)c1ccccc1Cl	59%
CCOC(=O)CCc1c(C)nc2cc(-c3cc(OC)cc(OC)c3)[nH]n2c1=O	74%
Cc1cccc(N2CCN(C(=O)c3ccc4nc(N5CCC(C)CC5)sc4c3)CC2)c1C	1% (active)
Cc1ccc(-n2ncc3c(NCCCc4ccccc4)ncnc32)cc1	69%
Cc1ccc(C)c(Nc2ncnc3c2cnn3-c2ccc(F)cc2)c1	-3% (active)
COC(=O)c1ccc(NC(=O)Cn2nc(C(=O)Nc3ccc(C)cc3)ccc2=O)cc1	85%
O=S(=O)(Nc1ccc2oc3c(c2c1)CCCC3)c1cc(Cl)ccc1Cl	46%
COc1ccc(C(=O)Nc2ccc(-c3nnc4n3CCCCC4)cc2)cc1	-3% (active)
CCOC(=O)c1ccc(NC(=O)CC2Nc3ccccc3NC2=O)cc1 (stereo not drawn)	62%
CCC(Sc1nc2ccncc2[nH]1)C(=O)Nc1cc(Cl)ccc1C (stereo not drawn)	126%
O=C(Nc1ccc(NC(=O)c2cccs2)cc1)c1cccs1	113%
CC(CC(=O)Nc1ccc(Br)cc1F)S(=O)(=O)c1ccc2c(c1)NC(=O)CO2 (stereo not drawn)	63%
CCc1ccc(NCc2cc3cc4c(cc3n(CC(=O)Nc3ccc(C)cc3)c2=O)OCO4)cc1	113%
Oc1ccc(Nc2nc(-c3ccc(Cl)cc3)nc3ccccc23)cc1	3% (active)
CN(CCO)Cc1ccc2c(c1)OCO2	121%
Cc1cccc(-c2noc(-c3cccnc3NCc3ccccc3Cl)n2)c1	79%
COc1cccc(C(=O)N2c3ccc(C)cc3C(C)(c3ccccc3)CC2(C)C)c1 (stereo not drawn)	-2% (active)
O=C(NCc1ccccc1)NC1COc2ccccc2C1 (stereo not drawn)	82%
O=C1c2[nH]nc(-c3ccccc3O)c2C(c2ccccc2F)N1Cc1ccncc1 (stereo not drawn)	93%

SMILES	survival
CCCOc1ccccc1Cn1c(=O)sc2ccccc21	-5% (active)
Cc1cccc(CN2C(=O)CC(c3ccc(Cl)cc3)c3c(C)nn(-c4nc(C)cc(C)n4)c32)c1 (stereo not drawn)	76%
O=C(NCc1ccc2c(c1)CCN2C(=O)c1ccc(Cl)cc1)c1cccc(F)c1	55%
Cc1cc(C)cc(NC(=O)CN2C(=O)COc3ccc(S(=O)(=O)Nc4ccccc4)cc32)c1	98%
COc1ccc(-c2noc(-c3ccc(NCCc4ccccc4)c([N+](=O)[O-])c3)n2)cc1	84%
CCOC(=O)Cn1cnc2c(cnn2-c2ccc(C)c(C)c2)c1=O	72%
N#C/C(=C\c1cn(CC(=O)N2CCCC2)c2ccccc12)C(=O)NC1CC1	103%
CCc1ccc(-n2c(=O)c3c(C)c(C(=O)N(C)C)sc3n(Cc3cccc(C)c3)c2=O)cc1	80%
COc1ccc(CNC(=O)c2cc3sccc3n2Cc2ccc(C)cc2)cc1	91%
Cc1ccc(C(=O)CC2(O)C(=O)N(CCc3ccccc3)c3ccc(Br)cc32)cc1 (stereo not drawn)	24%
Cc1cc2ccccc2n1-c1ccc(C(=O)N2CCC(C(=O)NCc3ccccc3Cl)CC2)s1	60%
Cc1noc(C)c1S(=O)(=O)N(CC(=O)NCc1ccccc1Cl)c1ccc(C(C)C)cc1	82%
Cc1cc(C)c(NS(=O)(=O)c2ccc3c(c2)CC(C)N3C(=O)C2CCC2)c(C)c1 (stereo not drawn)	64%
CCN(CC)CCNC(=O)Cn1ncc2c([nH]c3ccccc32)c1=O	72%
CCOCCCn1c(SCC(=O)Nc2ccc(C)cc2)nc2ccccc2c1=O	83%
CC(C)Oc1ccc(CNS(=O)(=O)c2cnc(N)nc2)cc1	111%
Cc1cc(N2CCCC(O)C2)n2nc(C)c(-c3ccc(F)cc3)c2n1 (stereo not drawn)	120%
COCCCNC(=O)CSC1=Nc2ccccc2C2=NC(CCC(=O)NCc3ccccc3OC)C(=O)N12 (stereo not drawn)	73%
CCCCNC(=O)c1[nH]c2ccccc2c1Sc1ccc(C)cc1	83%
Brc1cccc(-c2nnn3c2nc(N2CCCCC2)c2ccccc23)c1	76%
CCOC(=O)c1noc2nc(C)n(CC(=O)Nc3ccccc3F)c(=O)c12	124%
Cc1ccc(-n2nnnc2CNC(=O)c2ccc(F)cc2)cc1C	124%
